{"source": "ChEMBL document CHEMBL4513216", "about": "“Probing the Open Global Health Chemical Diversity Library for Multistage-Active Starting Points for Next-Generation Antimalarials” (ACS Infect Dis, 2020)", "note": "About 8,600 (12%) of roughly 69,000 compounds showed an effect of 50% or more. Shown is part of a subset that was picked to be rich in strong results."}
{"test_system": "Plasmodium berghei", "assay": "Screen against P. berghei liver stage (PbLuc), transformed with Luciferase, at 10uM", "assay_type": "functional, HepG2", "settings": "tested at 10 uM", "units": {"INHIBITION": "%"}}
{"smiles": "Clc1cccc(OCCCN2CCOC(Cn3cncn3)C2)c1", "note": "(stereo not drawn)", "INHIBITION": 14.1}
{"smiles": "COc1ccc(CNc2ncc(-c3cc(C)no3)c(C(C)C)n2)cc1", "INHIBITION": -5.71}
{"smiles": "COCCN1CCOCC12CCN(c1nccs1)CC2", "INHIBITION": 53.9}
{"smiles": "COc1cc(C(=O)N(CCC#N)Cc2ccccn2)cc(OC)c1C", "INHIBITION": 7.9}
{"smiles": "Cc1nn(-c2ccccc2)c(C)c1-c1ccnc(N2CCC(O)CC2)n1", "INHIBITION": 20.2}
{"smiles": "CSc1ncccc1C(=O)Nc1ccc(Cn2ccccc2=O)cc1", "INHIBITION": 9.16}
{"smiles": "CO[C@H]1CNC[C@@H]1NC(=O)c1cc(C)nc2ccc(C)cc12", "INHIBITION": -100}
{"smiles": "CCCc1n[nH]c(C2CN(C(=O)c3ccc[nH]3)CCO2)n1", "note": "(stereo not drawn)", "INHIBITION": 27.8}
{"smiles": "Cc1ncsc1C(=O)N1CC(C)Sc2ccccc21", "note": "(stereo not drawn)", "INHIBITION": 44}
{"smiles": "O=C(COc1cccc2c1CCC2=O)NCCSc1ccccc1", "INHIBITION": -66.3}
{"smiles": "Cc1nccc(-c2cccc(NCC(=O)N3CCCCCCC3)c2)n1", "INHIBITION": 18.9}
{"smiles": "O=C(Nc1ccc(CC(=O)N2CCSCC2)cc1)NC1CC1", "INHIBITION": 53.8}
{"smiles": "COc1ncc(-c2c(C#N)c(N)nc3c2CCc2[nH]ccc2-3)cn1", "INHIBITION": 39.05}
{"smiles": "c1cc(-c2noc(CN3CCc4c(ncn4C4CC4)C3)n2)cs1", "INHIBITION": 31.1}
{"smiles": "CC(C)(C)C(=O)N1CC(=O)N(Cc2ccco2)CC(O)C1", "note": "(stereo not drawn)", "INHIBITION": 40.4}
{"smiles": "CCCS(=O)(=O)N1CCCN(CCCOC)CC1", "INHIBITION": -13.6}
{"smiles": "COCC(=O)NCC1(COc2cccnc2)C[C@@H](O)[C@@H](O)C1", "note": "(stereo partly drawn)", "INHIBITION": 57.4}
{"smiles": "CC(C)c1n[nH]c(C2CN(C(=O)c3cc4c(s3)CCC4)CCO2)n1", "note": "(stereo not drawn)", "INHIBITION": 52.3}
{"smiles": "O=C(O)CCc1cc2n(n1)CCCN(C(=O)c1ccc(F)cc1F)C2", "INHIBITION": -13.5}
{"smiles": "O=C(Nc1cccc(OCc2ccc(F)cc2)c1)C1COCCO1", "note": "(stereo not drawn)", "INHIBITION": 10.3}
{"smiles": "CN(C)CCN(C)C(=O)c1ccccc1-n1cc(CN(C)C)cn1", "INHIBITION": 1.5}
{"smiles": "O=C(Cc1ccsc1)N1CCCC(CNS(=O)(=O)Cc2ccccc2)C1", "note": "(stereo not drawn)", "INHIBITION": 34.6}
{"smiles": "CS(=O)(=O)NCC1CCCN(Cc2ccc(F)c3cccnc23)C1", "note": "(stereo not drawn)", "INHIBITION": 18.5}
{"smiles": "Cn1nnnc1SCC1(O)CCCCC1", "INHIBITION": 1.74}
{"smiles": "Cc1ccc(-c2nc(CN(Cc3ccco3)C3CCS(=O)(=O)C3)cs2)o1", "note": "(stereo not drawn)", "INHIBITION": 62.8}
{"smiles": "Cc1ccnc(NC(=O)c2cccc(OCc3nnnn3C)c2)c1", "INHIBITION": 39.8}
{"smiles": "O=C1CC(c2cccs2)Cc2nc(O)c(C(=O)N3CCCC3)cc21", "note": "(stereo not drawn)", "INHIBITION": -60.7}
{"smiles": "Cc1c(CCC(=O)N2CCCC2c2ccnc(N(C)C)c2)cnn1C", "note": "(stereo not drawn)", "INHIBITION": 23}
{"smiles": "Cc1cc(CNS(=O)(=O)CCCC#N)ccc1N(C)C", "INHIBITION": 33.1}
{"smiles": "COCCNC(=O)[C@@H]1CN(c2cc(OC)ncn2)C[C@H]2OCC[C@H]21", "INHIBITION": 24.9}
{"smiles": "O=C(O)C1(Cc2cccc(Cl)c2)CCCN(c2ncnc3[nH]ccc23)C1", "note": "(stereo not drawn)", "INHIBITION": -37.9}
{"smiles": "COCCCNC(=O)Nc1cccc2c1CCN(S(C)(=O)=O)C2", "INHIBITION": 17.5}
{"smiles": "CCOc1ncccc1NC(=O)N1CCCCCC1", "INHIBITION": 22.3}
{"smiles": "Cn1cc(CN2CCO[C@@H]3CN(Cc4ccoc4)C[C@@H]3C2)cn1", "INHIBITION": -18.4}
{"smiles": "CCS(=O)(=O)N1C[C@@H](c2nnc(C)o2)C[C@H]2OCC[C@H]21", "INHIBITION": 18.7}
{"smiles": "CC(C)Oc1cc(N2CCN(Cc3ccsc3)C(CCO)C2)nc(N)n1", "note": "(stereo not drawn)", "INHIBITION": 49.4}
{"smiles": "CCc1noc(CN2CCN(C(=O)OC(C)(C)C)C(C)C2)n1", "note": "(stereo not drawn)", "INHIBITION": 20.4}
{"smiles": "Cc1cc(C(=O)N2CCC3(CC2)C(=O)N(C)CCN3CC2CC2)c(C)o1", "INHIBITION": 4.98}
{"smiles": "Cc1csc2c(N3CCC(Cn4cc(C(C)(C)O)nn4)CC3)ncnc12", "INHIBITION": 79.3}
{"smiles": "c1ccc(Cc2nc(C3CC3)nn2-c2ccc3c(c2)OCCO3)nc1", "INHIBITION": -52.4}
{"smiles": "CC(C)(O)c1cn(C[C@H]2C[C@@H]3CCN2C[C@@H]3C(=O)N2CCOCC2)nn1", "INHIBITION": -0.473}
{"smiles": "COc1ccc(-n2ncc(C(C)NC3Cc4ccccc4C3)c2C)cc1", "note": "(stereo not drawn)", "INHIBITION": 63.8}
{"smiles": "CCN(C)C(=O)c1ccc(N2CCC(Oc3cccc(F)c3)CC2)nc1", "INHIBITION": 61}
{"smiles": "COCCN1CCN(c2ccc(C)nn2)Cc2cccnc21", "INHIBITION": -2.03}
{"smiles": "CS(=O)(=O)NC1CCN(c2cccc(F)c2C#N)CC1", "INHIBITION": -12.1}
{"smiles": "CN(C)C(=O)COCc1nn(C)c2c1CCN(Cc1ccco1)C2", "INHIBITION": 13.3}
{"smiles": "CCCn1nccc1NC(=O)CN1CCCC1c1c(C)nn(C)c1C", "note": "(stereo not drawn)", "INHIBITION": 34.1}
{"smiles": "CC1CCCN(C(=O)c2occc2COc2cccc(C#N)c2)C1", "note": "(stereo not drawn)", "INHIBITION": 35.1}
{"smiles": "COCC(=O)N1CC[C@@H]2O[C@@H](C)C[C@H]2C1", "INHIBITION": 10.1}
{"smiles": "CCOc1ccc(C2SCC(=O)Nc3c2c(=O)[nH]n3C(C)C)cc1", "note": "(stereo not drawn)", "INHIBITION": 44.9}
{"smiles": "CCc1cc(=O)[nH]c2nnc(SCC(=O)N3CCC(C)CC3)n12", "INHIBITION": 14.4}
{"smiles": "Fc1cccc(CN2CCC(c3cc4ncccc4cn3)CC2)c1F", "INHIBITION": 52.7}
{"smiles": "COc1cc(C(=O)N2CCCC(CNS(C)(=O)=O)C2)ccc1C", "note": "(stereo not drawn)", "INHIBITION": 7.12}
{"smiles": "CCc1nc(CN2CCN(C(=O)c3cncnc3CC)CC2)cs1", "INHIBITION": -86.365}
{"smiles": "Cc1cc(C2CCCN2C(=O)NCc2cccnc2OC(C)C)on1", "note": "(stereo not drawn)", "INHIBITION": 29}
{"smiles": "COc1cc(N2C[C@@H]3COC[C@]3(C(=O)NC3CC(F)(F)C3)C2)ncn1", "INHIBITION": 31.4}
{"smiles": "O=C(C1CNCCN1C(=O)CCc1cccnc1)N1CCOCC1", "note": "(stereo not drawn)", "INHIBITION": 42.1}
{"smiles": "Cc1cc(NCCNS(=O)(=O)c2cn(C)nc2C)c2ccccc2n1", "INHIBITION": -5.8}
{"smiles": "c1cnc(N2CCC3(CCCN(Cc4ccncc4)C3)CC2)nc1", "INHIBITION": 82.3}
{"smiles": "Cn1nc(CN2CCCC2)c2c1CN(C(=O)c1cnccn1)CC2", "INHIBITION": 43.4}
{"smiles": "O=C(NCC1CC1)[C@H]1C[C@H]2CN(C(=O)NCc3ccccc3)C[C@@H]1O2", "INHIBITION": 13.6}
{"smiles": "CN1CCN(C2CCN(c3cnc4ccccc4n3)CC2)C1=O", "INHIBITION": 76.5}
{"smiles": "Cc1cncc(C(=O)N2CCc3ncc(Cn4cccn4)n3CC2)c1", "INHIBITION": 10.5}
{"smiles": "CC(=O)N1CCC(n2ccc(-c3cnc(N4CCOCC4)nc3)n2)CC1", "INHIBITION": 17.4}
{"smiles": "CC(=O)N1CCC2(CCN(C(=O)c3cccc(C(F)(F)F)c3)CC2)C1", "INHIBITION": 63.7}
{"smiles": "CCc1ncc2c(n1)CN(CC(=O)Nc1cccnc1)CC2", "INHIBITION": 19.4}
{"smiles": "CNC(=O)Nc1cc(-c2ccccc2C)nn1CCO", "INHIBITION": -60}
{"smiles": "CCOC(=O)NC1CCCN(c2cncc(Br)c2)C1", "note": "(stereo not drawn)", "INHIBITION": 35.9}
